Among all 320,000 compounds or so, about 9,100 (2.8%) were called active. A call without a number means that no potency is given here. About 3% were inconclusive and are not listed. Only a selection was taken, and actives are over-represented in it overall. Unmarked numbers belong to inactive results. Calls follow the shape of the dose curve; as a rule, active = well fitted activation curve with a large enough effect; inconclusive = small, poorly fitted or top-dose-only effect; inactive = no such curve, though single readings can be large or run the other way.
Potency is read from the fitted curve at half-maximal effect.

A short description of the assay: qHTS Assay for Rab9 Promoter Activators. Also: nearly all actives have a fitted effect of over 60% in size. The settings on record: Huh7 Rab9 promoter-luciferase reporter, luminescence, 24 h; series mostly up to 9.22 µM. An excerpt: NIH Chemical Genomics Center [NCGC] NIH Molecular Libraries Probe Production centers Network [MLPCN] MLPCN Grant: MH089537-01 Assay Submitter (PI): Yiannis A. Ioannou NCGC Assay Overview: Niemann Pick Type C (NPC) is a rare neurodegenerative lipidosis that is characterized by lipid storage in the endosomal/lysosomal system. Treatment modalities for this devastating disease are currently non-existent due to the severe obstacles associated with accessing the central nervous system with proteins or genes (Ioannou, 2000). We have developed a new paradigm, termed "Orphan Receptor Bypass Therapy" (ORByT), to address these disorders. This paradigm posits the existence of endogenous "suppressor" proteins whose expression can dramatically improve LSD pathogenesis. The goal is the identification/discovery of small chemical compounds that can modulate the expression of these proteins and provide a new treatment modality for these devastating disorders. One such protein whose overexpression reverses aspects of the NPC phenotype is Rab9. We have developed and optimized a cell based luciferase reporter assay in 1536 well format for the identification of up-regulators of the Rab9 promoter.
The Rab9 promoter is cloned in front of the luciferase reporter gene, therefore […] promoter activation results in luciferase expression. Frozen stock of the Rab9 promoter transfected Huh7 cells were obtained from the laboratory of Dr. Yiannis Ioannou (The Mount Sinai School of Medicine, New York, NY). Cells were propagated and maintained at NCGC in medium containing RPMI-1640 supplemented with 10% FBS, 2mM L-glutamine, and 50ug/ml penicillin/streptomycin. Cells were harvested in and plated for assays in OP-MEM I reduced-serum medium supplemented with 10% FBS. The Amplite luciferase reporter gene assay kit was purchased from ABD Bioquest and prepared/stored according to manufacturers recommendations. qHTS Assay Setup: 1.Dispensed 5ul of Huh7 cells stably expressing Rab9-luciferase at a density of 1500 cells per well 1536-well plates. 2.Incubate cells at 37C, 5% CO2, and 95% humidity for 2 hours. 3.Transferred 23nl per well of compound in DMSO solution. 4.Incubated at 37C, 5% CO2, and 95% humidity for 24 hours. 5.Dispensed 3ul per well of Amplite reagent(ABD Bioquest) per well. 6.Incubate at ambient for 10 minutes. 7.Read using the luminescence protocol on the ViewLux plate reader (Perkin Elmer).
For orientation: In qHTS, concentration-response curves come from the screen itself.
Take `CC(OC(=O)/C=C/c1ccccc1)C(=O)Nc1ccc(C(N)=O)cc1` (stereo unspecified): the Potency result is “inactive”.

In the case of `O=S(=O)(NCc1ccccc1Br)c1ccccc1Br`, the Potency result was “inactive”.

For the compound `O=C(NCCOc1ccccc1)c1ccccc1`, the Potency is 0.708 µM (active).

Regarding `CCCCN(C(=O)C1CCC1)c1c(N)n(Cc2ccccc2)c(=O)[nH]c1=O`, the Potency entry was “inactive”.

With `CC(C)Cc1cc(C(=O)NCCc2ccccc2)no1`, the Potency was 3.16 µM (active).

For `CC1CCN(C(=O)c2ccccc2NC(=O)Cc2ccccc2)CC1`, the Potency entry was “inactive”.

Take `c1ccc(-n2cccc2)c(N2CCCCC2)c1`: the Potency entry was “inactive”.

As for `CC(C)N(C(=O)CN1CCN(S(=O)(=O)c2ccc(Br)s2)CC1)C(C)C`, the Potency entry was “inactive”.

As to `COc1cccc(/C=C/C(=O)OCC(=O)N2CCN(c3ccccc3)CC2)c1`, the Potency entry is “inactive”.

For the compound `COc1ccc(C(=O)NCc2ccc(C)cc2)cc1S(=O)(=O)N1CCCC1`, the Potency result was “inactive”.

For `CCC(=O)Nc1ccc(-c2ccc(N3CCCCC3)nn2)cc1`, the Potency was 1.58 µM (active).

On to `O=C(NCCc1csc(-c2ccccc2)n1)c1ccccc1F`, for which the Potency entry is “inactive”.

Take `Cc1nc(C)c(C(=O)Nc2ccc(C)c(F)c2)o1`: the Potency entry is “inactive”.

As for `CCC(=O)NC(=S)Nc1ccc(NC(=O)c2ccco2)c(Cl)c1`, the Potency result was “inactive”.

Take `O=C(Nc1ccc(Br)cc1)C1CCC(=O)N1Cc1ccccc1Cl` (stereo unspecified): the Potency entry was “inactive”.

Regarding `CC(=O)c1ccc(N2CCN(CC(O)c3ccccc3)CC2)cc1` (stereo unspecified), the Potency result is “inactive”.

As for `O=C(NCCN1CCOCC1)c1cccc(S(=O)(=O)Nc2ccc(F)cc2)c1`, the Potency result was “inactive”.

As to `CC1(C)CC(=O)C=C(c2cccc3c2Oc2ccccc2S3)C1`, the Potency entry was “inactive”.

With `CCOC(=O)c1cc2ccccc2n1CC(=O)c1ccccc1`, the Potency result was “inactive”.

Consider `O=[N+]([O-])c1ccc(NC(=S)N2CCN(c3ccccn3)CC2)cc1`, for which the Potency result was “inactive”.

Regarding `Cc1cccc(NC(=O)c2ccc3nsnc3c2)c1C`, the Potency result is “inactive”.

In the case of `CNS(=O)(=O)c1ccc(C(=O)NCC(=O)NCCc2ccc3c(c2)OCCO3)cc1`, the Potency entry was “inactive”.

Consider `C/C(=N\Nc1nc2ccccc2[nH]1)c1cccs1`, for which the Potency was 1 µM (active).

As for `C=CCn1c(C)cc(C2=NNC(=NCC)SC2)c1C`, the Potency result was “inactive”.

Take `CC(C)c1ccc(N2CCN(C(=O)c3ccccc3NC(=O)/C=C(\C(=O)O)c3ccccc3)CC2)cc1`: the Potency result is “inactive”.

For `COc1ccc(Cn2c(=S)[nH]c3cc(C(=O)N4CCCCC4)ccc3c2=O)cc1`, the Potency result is “inactive”.

Turning to `Cc1ccc(-n2nc3cc(Cl)c(NC(=O)c4ccco4)cc3n2)cc1`, the Potency is 3.55 µM (active).

Consider `CCC(C(=O)N1CCN(S(=O)(=O)c2sc(C(=O)O)c(C)c2C(=O)O)CC1)c1ccccc1` (stereo unspecified), for which the Potency result was “inactive”.

In the case of `CC(C)(C)c1nnc(N/N=C/c2ccc(O)cc2)n(N)c1=O`, the Potency entry was “inactive”.

Take `COc1ccc(NC(=O)CCC(=O)Nc2nnc(C3CCCCC3)s2)cc1`: the Potency result was “inactive”.

Turning to `C=CCSc1nnc(NC(=O)c2ccc(NC(C)=O)cc2)s1`, the Potency entry is “inactive”.

With `CCC1(C)CC(=O)NC1=O` (stereo unspecified), the activation, negative = inhibition is 7.83% [at 46.1 µM].

Take `Cc1ccc(O)c(NC(=O)c2cc(-c3ccco3)on2)c1`: the Potency entry is “inactive”.

In the case of `CCC(=O)NC(=Nc1nc2ccccc2s1)NC(=O)CC`, the Potency was 3.55 µM (active).

With `O=C(NCCc1ccccn1)c1nc(Cn2cc([N+](=O)[O-])cn2)no1`, the Potency result is “inactive”.

In the case of `O=C(COc1cccc(-n2cnnn2)c1)NCCC1=CCCCC1`, the Potency entry was “inactive”.

Turning to `O=C(NC(=S)Nc1ccc(Cl)cc1Cl)C1CC1`, the Potency is 2.82 µM (active).

Turning to `O=C(O)c1ccccc1C(=O)Nc1nc(-c2ccccc2)cs1`, the Potency result is “inactive”.

Take `CCOC(=O)CN(C(=O)CN1CCOCC1)c1ccc(Br)cc1`: the Potency entry was “inactive”.

As to `COc1ccc(CN2C(=O)C(C)S/C2=N/N=C/c2ccco2)cc1` (stereo unspecified), the Potency is 2.82 µM (active).

In the case of `CN(C)CCCN(C(=O)c1ccc(S(=O)(=O)N2CCCCCC2)cc1)c1nc2cc3c(cc2s1)OCCO3`, the Potency result is “inactive”.

As for `CCS(=O)(=O)Nc1ccc(C(=O)NCCSc2ccccc2)cc1`, the Potency entry was “inactive”.

`COc1ccc(C)cc1NC(=O)CN1c2cccc3cccc(c23)S1(=O)=O`: the Potency entry is “inactive”.

`COc1ccccc1CNC(=O)COC(=O)CNS(=O)(=O)c1ccc(NC(C)=O)cc1`: the Potency entry was “inactive”.

Regarding `Cc1ccc(C(=O)COc2cccc(NC(=O)c3ccco3)c2)cc1`, the Potency entry was “inactive”.

As for `C=C1CCC(N(O)c2cc(C)on2)C(=C)CCC2C1CC2(C)C` (stereo unspecified), the Potency result was “inactive”.

Take `N#Cc1ccc(CN2CCN(CC(=O)Nc3ccccc3C(=O)NC3CC3)CC2)cc1`: the Potency result is “inactive”.

As to `CCOC(=O)c1c(NC(=O)CN2C(=O)NC3(CCC(C)CC3)C2=O)sc(C)c1CC` (stereo unspecified), the Potency result was “inactive”.

Regarding `O=C(Cn1cc(C(=O)c2cccs2)c2ccccc21)NCc1cccs1`, the Potency result is “inactive”.

As to `CCN1/C(=C/c2ccc3ccc(C)cc3[n+]2CC)Sc2ccccc21`, the Potency entry is “inactive”.

For the compound `O=C(NNC(=O)c1ccco1)Nc1ccccc1`, the Potency entry was “inactive”.

The values are drawn from PubChem BioAssay AID485297 (National Center for Advancing Translational Sciences (NCATS), 2010).
